Test results from PubChem BioAssay (EPA / NIEHS).
Inconclusive results are not listed. Active and inactive are the calls of the source. Rule for the calls: active = hit-call score of the fitted dose curve at least 0.9, where 1 is the maximum; inconclusive = response in the unintended direction; inactive = score below 0.9.

What follows are compounds tested against Steroid hormone receptor ERR1 (Homo sapiens) (UniProt P11474) (assay: ATG_ERRa_TRANS: Attagene TRANS-FACTORIAL HepG2 Assay for human Estrogen-Related Receptor alpha (ERRa) (AID 2282971)). Details: HepG2 Attagene TRANS reporter, ERRa transactivation.
Chain of Steroid hormone receptor ERR1 (Homo sapiens) (P11474 whole entry, looked up): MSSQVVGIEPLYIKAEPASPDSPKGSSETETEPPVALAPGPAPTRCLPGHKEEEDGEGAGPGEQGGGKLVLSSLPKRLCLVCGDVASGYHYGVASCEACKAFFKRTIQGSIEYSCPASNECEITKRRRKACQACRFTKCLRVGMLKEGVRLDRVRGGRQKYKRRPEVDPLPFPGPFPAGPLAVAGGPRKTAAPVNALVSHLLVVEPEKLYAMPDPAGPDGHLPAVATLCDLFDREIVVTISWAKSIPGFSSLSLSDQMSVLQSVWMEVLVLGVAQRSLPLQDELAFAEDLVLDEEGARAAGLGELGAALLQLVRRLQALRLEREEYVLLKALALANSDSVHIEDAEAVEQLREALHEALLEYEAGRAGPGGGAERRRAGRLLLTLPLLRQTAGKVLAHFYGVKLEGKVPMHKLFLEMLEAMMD
Method: ATG_TRANS is a cell-based, multiplexed-readout assay that uses HepG2, a human liver cell line, with measurements taken at 24 hours after chemical dosing in a 24-well plate.ATG_ERRa_TRANS is one of 30 assay component(s) measured or calculated from the ATG_TRANS assay. It is designed to make measurements of mRNA induction, a form of inducible reporter, as detected with fluorescence intensity signals by Reverse transcription polymerase chain reaction (RT-PCR) and Capillary electrophoresis technology.Data from the assay component ATG_ERRa_TRANS was analyzed into 1 assay endpoint. This assay endpoint, ATG_ERRa_TRANS, was analyzed in the positive analysis fitting direction relative to DMSO as the negative control and baseline of activity. Using a type of inducible reporter, measures of mRNA for gain-of-signal activity can be used to understand the reporter gene at the transcription factor-level as they relate to the gene ESRRA. Furthermore, this assay endpoint can be referred to as a primary readout, because this assay has produced multiple assay endpoints where this one serves a reporter gene function. To generalize the intended target to other relatable targets, this assay endpoint is annotated to the nuclear receptor intended target family, where the subfamily is steroidal.
Human liver HepG2 cells are transiently transfected with multiple reporter transcription units (MRTUs) in 6-well plates using FuGene 6 reagent (Roche; 3 ml FuGene/1 mg DNA). The MRTU constructs are regulated by a cis-regulating element (promoter). […] A major difference between the CIS and TRANS system is that in CIS activities of endogenous TFs are measured, whereas the TRANS assay evaluates changes in activities of exogenous, chimeric NR-Gal4 proteins. […] At the end of 24 hour incubation, total RNA was isolated using TriZol reagent (Invitrogen). The isolated RNA is then reverse-transcribed using oligo(dT) primer and Mo-MLV reverse transcriptase (Invitrogen) with DNAse I (Ambion) treatment for 30 min. The one-tenth of the produced cDNA was amplified by PCR using Taq DNA polymerase (Invitrogen) and two reporter sequence-specific primers. The PCR products were fluorescently labeled by primer extension with 6-arboxyfluorescein (6-FAM) 5'-labeled reporter sequence-specific primer (2 min at 95 C, 20 s at 68 C and 10 min at 72 C) and these products were digested with 5U of HpaI (New England Biolabs) for 2h at 37 C. The fragments were purified using Qiaquick PCR columns (Qiagen), analyzed on an ABI 3130xL genetic analyzer (Applied Biosystems) with peak positions identified by using a set of X-rhodamine (ROX)-labeled MapMarker1000 molecular weight standards (BioVentures). The raw capillary electrophoresis data was processed using Attagraph software (Attagene).

Compound | outcome
N#CC(c1ccccc1)c1ccccc1 | inactive
O=P1(NCCCl)OCCCN1CCCl (stereo not drawn) | inactive
C=COCCCl | inactive
C#CC1(O)CCCCC1 | inactive
CC(C)COP(=O)(OCC(C)C)OCC(C)C | inactive
CC(C)(C)C(=O)CCl | inactive
COC(=O)COc1ccc(Cl)cc1Cl | inactive
[CH3][Sn]([CH3])([Cl])[Cl] | inactive
Clc1ccc(-c2ccccc2)cc1 | inactive
CC(C)CCCCCCCOP(=O)(Oc1ccccc1)Oc1ccccc1 | inactive
CCOC(=O)N(C)N=O | inactive
N#Cc1cc(I)c(O)c(I)c1 | inactive
O=c1[nH]c(Cl)c(Cl)cc1Cl | inactive
CCNCC | inactive
ClC1=C(Cl)[C@]2(Cl)[C@@H]3[C@@H](Cl)[C@H](Cl)C[C@@H]3[C@@]1(Cl)C2(Cl)Cl | inactive
CC1(C)C(=O)NC(=O)NC1=O | inactive
O=[N+]([O-])C=Cc1ccccc1 | inactive
S=c1[nH]c2ccccc2[nH]1 | inactive
Oc1ccc(C2(c3ccc(O)cc3)c3ccccc3-c3ccccc32)cc1 | inactive

Compound | outcome
CCCCCCC1CCOC1=O (stereo not drawn) | inactive
COc1cc(OC)c(OC)cc1C=O | inactive
CC1CCC(=O)O1 (stereo not drawn) | inactive
O=CNC(N1CCN(C(NC=O)C(Cl)(Cl)Cl)CC1)C(Cl)(Cl)Cl (stereo not drawn) | inactive
Nc1ccc([N+](=O)[O-])cc1N | inactive
C=CC(=O)OCC(CC)CCCC (stereo not drawn) | inactive
Nc1ccccc1C(=O)OCCc1ccccc1 | inactive
Cl/C=C\CCl | inactive
CN(N=O)c1ccccc1 | inactive
CC1OC(C)OC(C)O1 (stereo not drawn) | inactive
CCOC(=O)NC(=S)Nc1ccccc1NC(=S)NC(=O)OCC | inactive
COCC(=O)N(c1c(C)cccc1C)N1CCOC1=O | inactive
c1ccc(Nc2ccc3ccccc3c2)cc1 | inactive
C[N+](=O)[O-] | inactive
Cc1ccc(N(SC(F)(Cl)Cl)S(=O)(=O)N(C)C)cc1 | inactive
O=S(=O)(c1ccccc1)c1ccccc1 | inactive
O=C=Nc1ccccc1 | inactive
CC1(C)[C@H](C(=O)O[C@H](C#N)c2cccc(Oc3ccccc3)c2)[C@@H]1C=C(Br)Br | inactive
CC(Cc1ccc(C(C)(C)C)cc1)CN1C[C@@H](C)O[C@@H](C)C1 (stereo partly drawn) | inactive
